# Laboratory results reported in PubChem BioAssay AID1159580 (chemical genetic matrix, 2015).
# The campaign covered roughly 5,500 compounds. About 2,000 (36%) were called active. About 18% were inconclusive and are not listed. The list shows a part of the results. Values without a mark were called inactive. Cut-off read from the data, not from the text of the source: active = normalized growth mostly below about 0.91 (no sharp cut-off); inconclusive = no clear call, values can overlap the other calls; inactive = mostly above about 0.92.
# Experiment: chemical genetic growth profiling, strain panel (AID 1159580);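 note: tested at 20 µM; growth read once vehicle control cultures reached saturation at 30 °C; 1 = growth at the plate median or of vehicle wells; lower values mean less growth of the strain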
# Conditions: S. cerevisiae deletion strains, growth OD
compound,measurement,setting,value
CC(=O)OC1CC[C@@]2(C)C(CCC3C2CC[C@]2(C)C(C4=CC(=O)OC4)C(OC(C)=O)CC32O)C1 (stereo not given in full),normalized growth,"locus YAL013W, strain DEP1, stronger effect = lower value",0.988
same,normalized growth,"locus YAL021C, strain ccr4, stronger effect = lower value",0.989
same,normalized growth,"locus YAL026C, strain drs2, stronger effect = lower value",0.979
same,normalized growth,"locus YAL030W, strain snc1, stronger effect = lower value",0.998
same,normalized growth,"locus YBL061C, strain skt5, stronger effect = lower value",0.994
same,normalized growth,"locus YBR009C, strain hhf1, stronger effect = lower value",1
same,normalized growth,"locus YBR021W, strain FUR4, stronger effect = lower value",0.837 (active)
same,normalized growth,"locus YBR023C, strain chs3, stronger effect = lower value",0.995
same,normalized growth,"locus YBR171W, strain sec66, stronger effect = lower value",0.987
same,normalized growth,"locus YBR229C, strain ROT2, stronger effect = lower value",0.997
same,normalized growth,"locus YBR231C, strain swc5, stronger effect = lower value",0.979
same,normalized growth,"locus YBR279W, strain paf1, stronger effect = lower value",0.984
same,normalized growth,"locus YCL011C, strain gbp2, stronger effect = lower value",0.972
same,normalized growth,"locus YCL016C, strain dcc1, stronger effect = lower value",0.971
same,normalized growth,"locus YCL029C, strain bik1, stronger effect = lower value",1.01
same,normalized growth,"locus YCL069W, strain vba3, stronger effect = lower value",0.999
same,normalized growth,"locus YCR088W, strain abp1, stronger effect = lower value",0.999
same,normalized growth,"locus YDL005C, strain med2, stronger effect = lower value",0.972
same,normalized growth,"locus YDL035C, strain GPR1, stronger effect = lower value",1.01
same,normalized growth,"locus YDL040C, strain nat1, stronger effect = lower value",0.99
same,normalized growth,"locus YDL074C, strain BRE1, stronger effect = lower value",0.972
same,normalized growth,"locus YDL101C, strain DUN1, stronger effect = lower value",1
same,normalized growth,"locus YDL134C, strain PPH21, stronger effect = lower value",1.03
same,normalized growth,"locus YDL185W, strain tfp1, stronger effect = lower value",1.02
same,normalized growth,"locus YDL192W, strain arf1, stronger effect = lower value",1
same,normalized growth,"locus YDR001C, strain nth1, stronger effect = lower value",0.986
same,normalized growth,"locus YDR069C, strain doa4, stronger effect = lower value",0.942
same,normalized growth,"locus YDR101C, strain arx1, stronger effect = lower value",1.01
same,normalized growth,"locus YDR137W, strain rgp1, stronger effect = lower value",0.986
same,normalized growth,"locus YDR159W, strain sac3, stronger effect = lower value",1.03
same,normalized growth,"locus YDR162C, strain NBP2, stronger effect = lower value",1
same,normalized growth,"locus YDR195W, strain ref2",0.951
same,normalized growth,"locus YDR297W, strain sur2, stronger effect = lower value",0.989
same,normalized growth,"locus YDR318W, strain mcm21, stronger effect = lower value",0.992
same,normalized growth,"locus YDR334W, strain swr1, stronger effect = lower value",0.976
same,normalized growth,"locus YDR335W, strain msn5, stronger effect = lower value",0.978
same,normalized growth,"locus YDR388W, stronger effect = lower value",1.01
same,normalized growth,"locus YDR392W, strain spt3, stronger effect = lower value",1.01
same,normalized growth,"locus YDR502C, strain sam2, stronger effect = lower value",0.994
same,normalized growth,"locus YEL003W, strain gim4, stronger effect = lower value",0.988
same,normalized growth,"locus YEL037C, strain rad23, stronger effect = lower value",0.997
same,normalized growth,"locus YEL061C, strain CIN8 (second series), stronger effect = lower value",0.985
same,normalized growth,"locus YEL061C, strain CIN8, stronger effect = lower value",0.997
same,normalized growth,"locus YER015W, strain faa2, stronger effect = lower value",0.983
same,normalized growth,"locus YER016W, strain bim1, stronger effect = lower value",0.965
same,normalized growth,"locus YER110C, stronger effect = lower value",1.01
same,normalized growth,"locus YER111C, strain swi4, stronger effect = lower value",0.978
same,normalized growth,"locus YER155C, strain BEM2 (second series), stronger effect = lower value",1.01
same,normalized growth,"locus YER155C, strain BEM2, stronger effect = lower value",0.996
same,normalized growth,"locus YER167W, strain BCK2, stronger effect = lower value",0.997
same,normalized growth,"locus YFR010W, strain ubp6, stronger effect = lower value",1
same,normalized growth,"locus YGL078C, strain dbp3, stronger effect = lower value",1
same,normalized growth,"locus YGL086W, strain mad1, stronger effect = lower value",1
same,normalized growth,"locus YGL167C, strain pmr1, stronger effect = lower value",0.982
same,normalized growth,"locus YGL173C, strain kem1, stronger effect = lower value",0.987
same,normalized growth,"locus YGL227W, strain vid30, stronger effect = lower value",0.98
same,normalized growth,"locus YGL240W, strain doc1, stronger effect = lower value",0.99
same,normalized growth,"locus YGL248W, strain PDE1, stronger effect = lower value",0.995
same,normalized growth,"locus YGL253W, strain hxk2, stronger effect = lower value",0.964
same,normalized growth,"locus YGR135W, strain pre9, stronger effect = lower value",1.01
same,normalized growth,"locus YGR229C, strain SMI1, stronger effect = lower value",0.976
same,normalized growth,"locus YGR252W, strain gcn5, stronger effect = lower value",0.993
same,normalized growth,"locus YHR013C, strain ard1, stronger effect = lower value",0.943
same,normalized growth,"locus YHR027C, strain rpn1, stronger effect = lower value",0.97
same,normalized growth,"locus YHR079C, strain IRE1 (second series), stronger effect = lower value",1
same,normalized growth,"locus YHR094C, strain hxt1, stronger effect = lower value",1
same,normalized growth,"locus YHR129C, strain ARP1, stronger effect = lower value",1
same,normalized growth,"locus YHR142W, strain chs7, stronger effect = lower value",0.958
same,normalized growth,"locus YHR200W, strain rpn10, stronger effect = lower value",1.01
same,normalized growth,"locus YIL066C, strain RNR3, stronger effect = lower value",1.01
same,normalized growth,"locus YIL073C, strain SPO22, stronger effect = lower value",1.04
same,normalized growth,"locus YIL125W, strain kgd1, stronger effect = lower value",1.02
same,normalized growth,"locus YIR030C, strain dcg1, stronger effect = lower value",1
same,normalized growth,"locus YJL092W, strain hpr5, stronger effect = lower value",0.986
same,normalized growth,"locus YJL095W, strain BCK1 (second series), stronger effect = lower value",0.993
same,normalized growth,"locus YJL095W, strain BCK1, stronger effect = lower value",0.999
same,normalized growth,"locus YJL115W, strain asf1, stronger effect = lower value",0.959
same,normalized growth,"locus YJL129C, strain trk1, stronger effect = lower value",0.956
same,normalized growth,"locus YJL134W, strain LCB3, stronger effect = lower value",0.995
same,normalized growth,"locus YJL154C, strain vps35, stronger effect = lower value",0.975
same,normalized growth,"locus YJL164C, strain tpk1, stronger effect = lower value",1
same,normalized growth,"locus YJL166W, strain qcr8, stronger effect = lower value",0.957
same,normalized growth,"locus YJL168C, strain set2, stronger effect = lower value",1.01
same,normalized growth,"locus YJL187C, strain SWE1 (second series), stronger effect = lower value",0.99
same,normalized growth,"locus YJL187C, strain SWE1, stronger effect = lower value",0.982
same,normalized growth,"locus YJR075W, strain HOC1, stronger effect = lower value",0.997
same,normalized growth,"locus YKL009W, strain mrt4, stronger effect = lower value",1.01
same,normalized growth,"locus YKL068W, stronger effect = lower value",1.01
same,normalized growth,"locus YKL085W, strain MDH1 (second series), stronger effect = lower value",1.01
same,normalized growth,"locus YKL085W, strain MDH1, stronger effect = lower value",1.01
same,normalized growth,"locus YKL160W, strain elf1, stronger effect = lower value",0.975
same,normalized growth,"locus YKR001C, strain vps1, stronger effect = lower value",1.01
same,normalized growth,"locus YKR026C, strain gcn3, stronger effect = lower value",0.993
same,normalized growth,"locus YKR091W, strain srl3, stronger effect = lower value",0.974
same,normalized growth,"locus YLL001W, strain dnm1, stronger effect = lower value",0.998
same,normalized growth,"locus YLL026W, stronger effect = lower value",0.983
same,normalized growth,"locus YLL041C, strain sdh2, stronger effect = lower value",1
same,normalized growth,"locus YLR027C, strain aat2, stronger effect = lower value",0.983
same,normalized growth,"locus YLR039C, strain RIC1, stronger effect = lower value",1.02
same,normalized growth,"locus YLR058C, strain SHM2, stronger effect = lower value",1
same,normalized growth,"locus YLR102C, strain apc9, stronger effect = lower value",1.01
same,normalized growth,"locus YLR221C, strain rsa3, stronger effect = lower value",0.997
same,normalized growth,"locus YLR258W, strain gsy2, stronger effect = lower value",0.979
same,normalized growth,"locus YLR262C, strain YPT6 (second series), stronger effect = lower value",0.974
same,normalized growth,"locus YLR262C, strain YPT6, stronger effect = lower value",1.03
same,normalized growth,"locus YLR268W, strain sec22, stronger effect = lower value",1.01
same,normalized growth,"locus YLR320W, strain mms22, stronger effect = lower value",1.01
same,normalized growth,"locus YLR342W, strain FKS1 (second series), stronger effect = lower value",0.986
same,normalized growth,"locus YLR342W, strain FKS1, stronger effect = lower value",1.01
same,normalized growth,"locus YLR357W, strain rsc2, stronger effect = lower value",0.967
same,normalized growth,"locus YLR370C, strain arc18, stronger effect = lower value",0.974
same,normalized growth,"locus YLR371W, strain rom2, stronger effect = lower value",0.996
same,normalized growth,"locus YLR384C, strain iki3, stronger effect = lower value",0.971
same,normalized growth,"locus YLR418C, strain cdc73, stronger effect = lower value",1.03
same,normalized growth,"locus YML016C, strain PPZ1, stronger effect = lower value",1
same,normalized growth,"locus YML032C, strain rad52, stronger effect = lower value",1.01
same,normalized growth,"locus YML120C, strain ndi1, stronger effect = lower value",0.996
same,normalized growth,"locus YML124C, strain tub3, stronger effect = lower value",1.01
same,normalized growth,"locus YMR058W, strain fet3, stronger effect = lower value",0.977
same,normalized growth,"locus YMR078C, strain ctf18, stronger effect = lower value",1.02
same,normalized growth,"locus YMR125W, strain sto1, stronger effect = lower value",0.977
same,normalized growth,"locus YMR129W, stronger effect = lower value",0.981
same,normalized growth,"locus YMR205C, strain PFK2, stronger effect = lower value",0.994
same,normalized growth,"locus YMR223W, strain ubp8, stronger effect = lower value",1
same,normalized growth,"locus YMR231W, strain pep5, stronger effect = lower value",0.99
same,normalized growth,"locus YMR307W, strain GAS1, stronger effect = lower value",1.02
same,normalized growth,"locus YNL067W, strain RPL9B, stronger effect = lower value",1.01
same,normalized growth,"locus YNL071W, strain lat1, stronger effect = lower value",0.999
same,normalized growth,"locus YNL153C, strain GIM3, stronger effect = lower value",1
same,normalized growth,"locus YNL209W, strain ssb2, stronger effect = lower value",0.996
same,normalized growth,"locus YNL233W, strain BNI4, stronger effect = lower value",0.989
same,normalized growth,"locus YNL248C, strain rpa49, stronger effect = lower value",0.946
same,normalized growth,"locus YNL250W, strain rad50, stronger effect = lower value",1.02
same,normalized growth,"locus YNL271C, strain bni1, stronger effect = lower value",1.01
same,normalized growth,"locus YNL298W, strain CLA4, stronger effect = lower value",1.04
same,normalized growth,"locus YNL307C, strain MCK1, stronger effect = lower value",1.03
same,normalized growth,"locus YNL322C, strain KRE1 (second series), stronger effect = lower value",0.971
same,normalized growth,"locus YNR049C, strain mso1, stronger effect = lower value",0.959
same,normalized growth,"locus YNR052C, strain pop2, stronger effect = lower value",0.999
same,normalized growth,"locus YOL006C, strain TOP1, stronger effect = lower value",1.04
same,normalized growth,"locus YOL012C, strain htz1",0.875
same,normalized growth,"locus YOL147C, strain pex11, stronger effect = lower value",1.01
same,normalized growth,"locus YOR001W, strain rrp6, stronger effect = lower value",1.03
same,normalized growth,"locus YOR061W, strain CKA2, stronger effect = lower value",1.01
same,normalized growth,"locus YOR069W, strain VPS5, stronger effect = lower value",0.999
same,normalized growth,"locus YOR070C, strain gyp1, stronger effect = lower value",0.995
same,normalized growth,"locus YOR080W, strain dia2, stronger effect = lower value",0.973
same,normalized growth,"locus YOR083W, strain WHI5, stronger effect = lower value",0.977
same,normalized growth,"locus YOR106W, strain vam3, stronger effect = lower value",0.956
same,normalized growth,"locus YOR136W, strain idh2, stronger effect = lower value",1.02
same,normalized growth,"locus YOR144C, strain elg1, stronger effect = lower value",1.02
same,normalized growth,"locus YOR184W, strain ser1, stronger effect = lower value",1.02
same,normalized growth,"locus YOR265W, strain rbl2, stronger effect = lower value",0.999
same,normalized growth,"locus YOR270C, strain vph1, stronger effect = lower value",0.965
same,normalized growth,"locus YOR290C, strain snf2, stronger effect = lower value",0.955
same,normalized growth,"locus YOR316C, strain cot1, stronger effect = lower value",1.02
same,normalized growth,"locus YPL051W, strain arl3, stronger effect = lower value",0.98
same,normalized growth,"locus YPL078C, strain atp4, stronger effect = lower value",0.977
same,normalized growth,"locus YPL106C, strain sse1, stronger effect = lower value",0.997
same,normalized growth,"locus YPL240C, strain hsp82, stronger effect = lower value",0.982
same,normalized growth,"locus YPR119W, strain clb2, stronger effect = lower value",1.01
same,normalized growth,"locus YPR141C, strain kar3, stronger effect = lower value",1
same,normalized growth,"locus YPR163C, strain tif3, stronger effect = lower value",1.02
same,normalized growth,"locus YPR167C, strain met16, stronger effect = lower value",0.999
same,normalized growth,"strain wtn01, stronger effect = lower value",1.01
